Laboratory results published in PubChem BioAssay AID1159580 (chemical genetic matrix, 2015).
The whole screen tested about 5,500 compounds, of which about 2,000 (36%) were called active. Not shown: some 18% with an inconclusive outcome. Cut-off read from the data, not from the text of the source: active = normalized growth mostly below about 0.91 (no sharp cut-off); inconclusive = no clear call, values can overlap the other calls; inactive = mostly above about 0.92. The list shows a part of the results.

Assay: chemical genetic growth profiling, strain panel (AID 1159580);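 note: tested at 20 µM; growth read once vehicle control cultures reached saturation at 30 °C; 1 = growth at the plate median or of vehicle wells; lower values mean less growth of the strain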
Settings: growth OD

Measured: normalized growth

CN(Cc1cc(Br)cc(Br)c1N)C1CCCCC1
inactive: S. cerevisiae deletion strains, locus YKL009W, strain mrt4, hits give low values 1.01 | S. cerevisiae deletion strains, locus YKL068W, hits give low values 1.01 | S. cerevisiae deletion strains, locus YKL085W, strain MDH1 (second series), hits give low values 1.01 | S. cerevisiae deletion strains, locus YKL085W, strain MDH1, hits give low values 1.01 | S. cerevisiae deletion strains, locus YKL160W, strain elf1, hits give low values 1 | S. cerevisiae deletion strains, locus YKL190W, strain CNB1, hits give low values 1.02 | S. cerevisiae deletion strains, locus YKR001C, strain vps1, hits give low values 0.994 | S. cerevisiae deletion strains, locus YKR026C, strain gcn3, hits give low values 1.04 | S. cerevisiae deletion strains, locus YKR091W, strain srl3, hits give low values 1.03 | S. cerevisiae deletion strains, locus YLL001W, strain dnm1, hits give low values 1.03 | S. cerevisiae deletion strains, locus YLL026W, hits give low values 1.03 | S. cerevisiae deletion strains, locus YLL041C, strain sdh2, hits give low values 1.05 | S. cerevisiae deletion strains, locus YLR027C, strain aat2, hits give low values 1.01 | S. cerevisiae deletion strains, locus YLR039C, strain RIC1, hits give low values 1.08 | S. cerevisiae deletion strains, locus YLR058C, strain SHM2, hits give low values 1.01 | S. cerevisiae deletion strains, locus YLR102C, strain apc9, hits give low values 1.02 | S. cerevisiae deletion strains, locus YLR113W, strain HOG1, hits give low values 0.947 | S. cerevisiae deletion strains, locus YLR221C, strain rsa3, hits give low values 0.997 | S. cerevisiae deletion strains, locus YLR258W, strain gsy2, hits give low values 1.03 | S. cerevisiae deletion strains, locus YLR262C, strain YPT6 (second series), hits give low values 0.982 | S. cerevisiae deletion strains, locus YLR262C, strain YPT6, hits give low values 1.08 | S. cerevisiae deletion strains, locus YLR268W, strain sec22, hits give low values 1.01 | S. cerevisiae deletion strains, locus YLR320W, strain mms22, hits give low values 0.984 | S. cerevisiae deletion strains, locus YLR330W, strain CHS5, hits give low values 1.02 | S. cerevisiae deletion strains, locus YLR342W, strain FKS1 (second series), hits give low values 1 | S. cerevisiae deletion strains, locus YLR342W, strain FKS1, hits give low values 1.02 | S. cerevisiae deletion strains, locus YLR357W, strain rsc2, hits give low values 1.06 | S. cerevisiae deletion strains, locus YLR370C, strain arc18, hits give low values 1.04 | S. cerevisiae deletion strains, locus YLR371W, strain rom2, hits give low values 1.02 | S. cerevisiae deletion strains, locus YLR384C, strain iki3, hits give low values 1.04 | S. cerevisiae deletion strains, locus YLR418C, strain cdc73, hits give low values 1.02 | S. cerevisiae deletion strains, locus YML016C, strain PPZ1, hits give low values 1.01 | S. cerevisiae deletion strains, locus YML032C, strain rad52, hits give low values 0.986 | S. cerevisiae deletion strains, locus YML120C, strain ndi1, hits give low values 1.04 | S. cerevisiae deletion strains, locus YML124C, strain tub3, hits give low values 1.03 | S. cerevisiae deletion strains, locus YMR058W, strain fet3, hits give low values 0.995 | S. cerevisiae deletion strains, locus YMR078C, strain ctf18, hits give low values 1.04 | S. cerevisiae deletion strains, locus YMR125W, strain sto1, hits give low values 1.06 | S. cerevisiae deletion strains, locus YMR129W, hits give low values 1.04 | S. cerevisiae deletion strains, locus YMR205C, strain PFK2, hits give low values 1.04 | S. cerevisiae deletion strains, locus YMR223W, strain ubp8, hits give low values 1 | S. cerevisiae deletion strains, locus YMR231W, strain pep5, hits give low values 1.04 | S. cerevisiae deletion strains, locus YMR307W, strain GAS1, hits give low values 1.17 | S. cerevisiae deletion strains, locus YNL067W, strain RPL9B, hits give low values 0.966 | S. cerevisiae deletion strains, locus YNL071W, strain lat1, hits give low values 1.04 | S. cerevisiae deletion strains, locus YNL183C, strain NPR1, hits give low values 0.838 | S. cerevisiae deletion strains, locus YNL209W, strain ssb2, hits give low values 1.03 | S. cerevisiae deletion strains, locus YNL233W, strain BNI4, hits give low values 1.01 | S. cerevisiae deletion strains, locus YNL248C, strain rpa49, hits give low values 1.04 | S. cerevisiae deletion strains, locus YNL250W, strain rad50, hits give low values 1.05 | S. cerevisiae deletion strains, locus YNL271C, strain bni1, hits give low values 1.02 | S. cerevisiae deletion strains, locus YNL298W, strain CLA4, hits give low values 1.03 | S. cerevisiae deletion strains, locus YNL307C, strain MCK1, hits give low values 1.01 | S. cerevisiae deletion strains, locus YNL322C, strain KRE1 (second series), hits give low values 1.06 | S. cerevisiae deletion strains, locus YNL322C, strain KRE1, hits give low values 1.02 | S. cerevisiae deletion strains, locus YNR049C, strain mso1, hits give low values 1.02 | S. cerevisiae deletion strains, locus YNR052C, strain pop2, hits give low values 1.01 | S. cerevisiae deletion strains, locus YOL006C, strain TOP1, hits give low values 0.804 | S. cerevisiae deletion strains, locus YOL012C, strain htz1 2.06 | S. cerevisiae deletion strains, locus YOL147C, strain pex11, hits give low values 1.03 | S. cerevisiae deletion strains, locus YOR001W, strain rrp6, hits give low values 1.01 | S. cerevisiae deletion strains, locus YOR061W, strain CKA2, hits give low values 1.01 | S. cerevisiae deletion strains, locus YOR069W, strain VPS5, hits give low values 1.02 | S. cerevisiae deletion strains, locus YOR070C, strain gyp1, hits give low values 1.03 | S. cerevisiae deletion strains, locus YOR080W, strain dia2, hits give low values 1.07 | S. cerevisiae deletion strains, locus YOR083W, strain WHI5, hits give low values 0.988 | S. cerevisiae deletion strains, locus YOR106W, strain vam3, hits give low values 1.01 | S. cerevisiae deletion strains, locus YOR136W, strain idh2, hits give low values 1.01 | S. cerevisiae deletion strains, locus YOR144C, strain elg1, hits give low values 1.02 | S. cerevisiae deletion strains, locus YOR184W, strain ser1, hits give low values 0.935 | S. cerevisiae deletion strains, locus YOR265W, strain rbl2, hits give low values 1.05 | S. cerevisiae deletion strains, locus YOR270C, strain vph1, hits give low values 0.811 | S. cerevisiae deletion strains, locus YOR290C, strain snf2, hits give low values 1 | S. cerevisiae deletion strains, locus YOR316C, strain cot1, hits give low values 1.02 | S. cerevisiae deletion strains, locus YPL051W, strain arl3, hits give low values 0.983 | S. cerevisiae deletion strains, locus YPL078C, strain atp4, hits give low values 1.01 | S. cerevisiae deletion strains, locus YPL106C, strain sse1, hits give low values 1 | S. cerevisiae deletion strains, locus YPL240C, strain hsp82, hits give low values 1.02 | S. cerevisiae deletion strains, locus YPL241C, strain CIN2, hits give low values 1.01 | S. cerevisiae deletion strains, locus YPL256C, strain CLN2, hits give low values 0.944 | S. cerevisiae deletion strains, locus YPR119W, strain clb2, hits give low values 1.01 | S. cerevisiae deletion strains, locus YPR141C, strain kar3, hits give low values 1.02 | S. cerevisiae deletion strains, locus YPR163C, strain tif3, hits give low values 1.03 | S. cerevisiae deletion strains, locus YPR167C, strain met16, hits give low values 1.01 | S. cerevisiae deletion strains, strain wtn01, hits give low values 0.995 | S. cerevisiae strains, strain wild type, hits give low values 1.01
active: S. cerevisiae deletion strains, locus YOR231W, strain MKK1, hits give low values 0.841
